About 21,000 targets were measured; listed, in parts, are those with the largest changes and a random draw of the rest.
Compound: CC1Cc2ccccc2N1C(=O)C1CCCN(C1)C(=O)CCl (mixture of isomers) [TRIM25 ligand 11 (diastereomer mixture)]
Assay: probe-labelled cysteine peptide fold change vs DMSO (competition) (log2 fold change); higher = less target engagement (more negative = stronger competition)
Conditions: THP-1, incubation time: 4 h
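Further: competitive chemoproteomic profiling in live THP-1 cells with an iodoacetamide desthiobiotin (IA-DTB) probe, comparing probe-labelled peptide intensities in compound-treated cells against DMSO-treated controls.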

UniProt Q9UID3, sequence (Q9UID3 whole entry): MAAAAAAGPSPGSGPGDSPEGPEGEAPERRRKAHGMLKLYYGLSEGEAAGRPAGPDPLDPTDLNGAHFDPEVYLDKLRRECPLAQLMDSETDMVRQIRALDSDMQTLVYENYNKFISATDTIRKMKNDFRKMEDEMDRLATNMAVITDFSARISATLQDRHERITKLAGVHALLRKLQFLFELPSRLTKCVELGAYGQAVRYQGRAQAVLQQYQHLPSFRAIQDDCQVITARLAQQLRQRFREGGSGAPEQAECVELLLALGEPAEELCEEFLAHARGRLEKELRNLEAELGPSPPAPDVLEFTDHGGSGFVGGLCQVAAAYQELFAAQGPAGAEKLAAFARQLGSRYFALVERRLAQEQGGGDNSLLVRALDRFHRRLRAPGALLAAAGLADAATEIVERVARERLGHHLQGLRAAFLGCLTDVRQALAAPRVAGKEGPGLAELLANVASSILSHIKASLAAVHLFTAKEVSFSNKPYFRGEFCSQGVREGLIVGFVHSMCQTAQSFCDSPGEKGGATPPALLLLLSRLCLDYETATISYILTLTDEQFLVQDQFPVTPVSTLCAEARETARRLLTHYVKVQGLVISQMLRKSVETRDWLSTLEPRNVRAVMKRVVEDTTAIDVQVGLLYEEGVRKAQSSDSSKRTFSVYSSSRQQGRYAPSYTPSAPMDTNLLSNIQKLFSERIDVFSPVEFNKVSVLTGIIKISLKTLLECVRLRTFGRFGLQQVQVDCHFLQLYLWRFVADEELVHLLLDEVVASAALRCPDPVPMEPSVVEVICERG
UniProt Q9Y2I8, sequence (Q9Y2I8 whole entry, looked up): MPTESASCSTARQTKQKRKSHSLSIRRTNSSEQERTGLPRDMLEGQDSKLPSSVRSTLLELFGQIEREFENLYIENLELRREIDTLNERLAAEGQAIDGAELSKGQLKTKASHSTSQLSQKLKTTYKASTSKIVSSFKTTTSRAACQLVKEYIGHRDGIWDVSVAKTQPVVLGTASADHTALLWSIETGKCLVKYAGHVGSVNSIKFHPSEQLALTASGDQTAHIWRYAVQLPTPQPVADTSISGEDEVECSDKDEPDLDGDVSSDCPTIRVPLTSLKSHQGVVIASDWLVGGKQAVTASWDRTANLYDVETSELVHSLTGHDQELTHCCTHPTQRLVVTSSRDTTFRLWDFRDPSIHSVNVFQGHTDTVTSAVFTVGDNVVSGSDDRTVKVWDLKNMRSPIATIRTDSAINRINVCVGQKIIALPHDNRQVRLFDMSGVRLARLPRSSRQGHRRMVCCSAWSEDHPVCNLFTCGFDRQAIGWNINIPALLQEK
UniProt O60287, sequence (O60287 whole entry, looked up): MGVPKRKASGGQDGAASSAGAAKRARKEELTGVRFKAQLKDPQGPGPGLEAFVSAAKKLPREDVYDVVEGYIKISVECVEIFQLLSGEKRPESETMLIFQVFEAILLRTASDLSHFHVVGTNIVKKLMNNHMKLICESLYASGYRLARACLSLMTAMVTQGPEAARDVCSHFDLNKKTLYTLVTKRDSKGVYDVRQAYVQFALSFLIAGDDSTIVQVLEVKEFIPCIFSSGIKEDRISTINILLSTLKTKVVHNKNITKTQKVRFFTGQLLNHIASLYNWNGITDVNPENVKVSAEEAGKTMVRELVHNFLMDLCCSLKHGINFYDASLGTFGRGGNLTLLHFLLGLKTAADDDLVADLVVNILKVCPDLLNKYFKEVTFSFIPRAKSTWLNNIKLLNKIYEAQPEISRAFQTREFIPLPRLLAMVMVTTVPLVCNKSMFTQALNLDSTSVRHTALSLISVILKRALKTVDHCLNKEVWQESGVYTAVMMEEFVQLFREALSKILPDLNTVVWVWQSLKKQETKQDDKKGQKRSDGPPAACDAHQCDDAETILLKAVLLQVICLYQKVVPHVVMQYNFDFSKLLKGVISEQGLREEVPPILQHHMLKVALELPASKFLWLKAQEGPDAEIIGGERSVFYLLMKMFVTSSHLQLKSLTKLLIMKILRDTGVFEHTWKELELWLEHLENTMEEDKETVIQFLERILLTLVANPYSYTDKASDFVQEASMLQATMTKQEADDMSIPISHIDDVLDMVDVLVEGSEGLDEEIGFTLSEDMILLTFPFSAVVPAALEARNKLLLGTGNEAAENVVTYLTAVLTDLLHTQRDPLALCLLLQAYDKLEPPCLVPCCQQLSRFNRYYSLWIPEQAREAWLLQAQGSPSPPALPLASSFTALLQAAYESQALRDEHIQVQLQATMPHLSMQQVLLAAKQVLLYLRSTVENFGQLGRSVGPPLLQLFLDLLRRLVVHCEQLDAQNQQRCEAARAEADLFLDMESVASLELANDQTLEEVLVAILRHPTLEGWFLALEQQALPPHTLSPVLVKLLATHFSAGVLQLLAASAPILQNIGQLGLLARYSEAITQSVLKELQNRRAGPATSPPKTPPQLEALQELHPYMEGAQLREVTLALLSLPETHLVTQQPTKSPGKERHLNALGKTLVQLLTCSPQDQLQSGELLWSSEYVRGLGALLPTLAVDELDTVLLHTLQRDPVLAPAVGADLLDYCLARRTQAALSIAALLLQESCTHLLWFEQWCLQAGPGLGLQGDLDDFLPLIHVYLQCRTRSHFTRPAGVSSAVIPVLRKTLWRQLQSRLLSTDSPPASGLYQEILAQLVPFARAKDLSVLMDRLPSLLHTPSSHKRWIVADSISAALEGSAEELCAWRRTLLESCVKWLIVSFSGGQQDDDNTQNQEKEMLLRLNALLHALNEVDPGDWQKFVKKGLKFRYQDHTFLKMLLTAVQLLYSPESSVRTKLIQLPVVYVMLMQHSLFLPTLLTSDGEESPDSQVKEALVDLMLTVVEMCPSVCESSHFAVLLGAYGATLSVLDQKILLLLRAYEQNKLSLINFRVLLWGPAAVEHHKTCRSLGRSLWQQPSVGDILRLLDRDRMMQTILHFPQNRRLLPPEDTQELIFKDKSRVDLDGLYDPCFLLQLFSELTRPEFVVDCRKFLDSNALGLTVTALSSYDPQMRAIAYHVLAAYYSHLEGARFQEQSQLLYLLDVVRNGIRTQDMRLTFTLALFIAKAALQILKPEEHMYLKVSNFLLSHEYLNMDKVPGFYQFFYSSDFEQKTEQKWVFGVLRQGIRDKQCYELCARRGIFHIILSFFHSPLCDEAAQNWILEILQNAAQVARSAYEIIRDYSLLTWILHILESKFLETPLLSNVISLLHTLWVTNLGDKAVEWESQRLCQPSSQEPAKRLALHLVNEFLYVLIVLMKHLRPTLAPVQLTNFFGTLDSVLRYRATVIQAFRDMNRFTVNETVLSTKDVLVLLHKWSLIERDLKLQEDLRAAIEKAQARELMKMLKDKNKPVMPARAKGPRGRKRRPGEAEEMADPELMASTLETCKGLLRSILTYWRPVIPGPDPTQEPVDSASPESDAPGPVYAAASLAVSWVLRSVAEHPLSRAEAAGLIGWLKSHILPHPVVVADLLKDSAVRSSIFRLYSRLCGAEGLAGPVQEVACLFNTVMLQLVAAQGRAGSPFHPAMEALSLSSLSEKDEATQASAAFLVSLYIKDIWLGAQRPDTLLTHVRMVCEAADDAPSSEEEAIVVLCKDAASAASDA
UniProt P50552, sequence (P50552 whole entry, looked up): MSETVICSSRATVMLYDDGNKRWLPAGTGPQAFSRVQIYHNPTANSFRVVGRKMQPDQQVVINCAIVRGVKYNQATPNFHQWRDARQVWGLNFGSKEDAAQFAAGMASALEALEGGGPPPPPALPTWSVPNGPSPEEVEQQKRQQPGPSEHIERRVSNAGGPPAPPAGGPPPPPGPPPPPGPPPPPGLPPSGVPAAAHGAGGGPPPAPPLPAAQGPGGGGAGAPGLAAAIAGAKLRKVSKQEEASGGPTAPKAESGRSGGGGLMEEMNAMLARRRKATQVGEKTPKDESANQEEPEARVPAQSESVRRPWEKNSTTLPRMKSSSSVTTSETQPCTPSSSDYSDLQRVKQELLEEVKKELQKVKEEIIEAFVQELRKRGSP
UniProt Q9H0U9, sequence (Q9H0U9 whole entry): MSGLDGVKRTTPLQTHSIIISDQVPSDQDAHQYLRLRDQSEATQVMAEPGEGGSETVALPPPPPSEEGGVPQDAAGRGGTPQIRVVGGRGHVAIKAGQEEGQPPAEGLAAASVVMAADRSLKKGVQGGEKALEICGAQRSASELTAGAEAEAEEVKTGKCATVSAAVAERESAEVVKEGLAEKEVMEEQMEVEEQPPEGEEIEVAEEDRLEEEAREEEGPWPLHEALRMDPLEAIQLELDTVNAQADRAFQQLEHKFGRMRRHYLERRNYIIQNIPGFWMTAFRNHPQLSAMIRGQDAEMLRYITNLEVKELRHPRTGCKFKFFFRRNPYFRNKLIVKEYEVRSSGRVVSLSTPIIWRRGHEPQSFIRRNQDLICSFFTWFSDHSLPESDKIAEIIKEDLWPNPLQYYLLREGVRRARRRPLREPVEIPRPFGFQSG
UniProt O43396, sequence (O43396 whole entry, looked up): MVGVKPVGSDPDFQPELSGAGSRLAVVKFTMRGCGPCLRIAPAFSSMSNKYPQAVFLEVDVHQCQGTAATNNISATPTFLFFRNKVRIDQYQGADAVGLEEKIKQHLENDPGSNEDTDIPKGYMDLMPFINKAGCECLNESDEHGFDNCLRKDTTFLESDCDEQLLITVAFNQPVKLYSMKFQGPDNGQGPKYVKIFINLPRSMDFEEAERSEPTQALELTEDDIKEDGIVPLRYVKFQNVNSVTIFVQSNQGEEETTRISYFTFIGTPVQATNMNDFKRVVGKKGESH

Target	probe-labelled cysteine peptide fold change (10 µM)	probe-labelled cysteine peptide fold change (50 µM)
TTC37_Q6PGP7_600_DFNCWESLGEAYLSR (UniProt Q6PGP7)	0.0103	-0.0643
TRMT1_Q9NXH9_351_QALVFQCVGCGAFHLQR (UniProt Q9NXH9)	0.147	0.318
USP40_Q9NVE5_50_NQGGTCYLNSLLQTLHFTPEFR (UniProt Q9NVE5)	-0.26	-0.513
VPS51_Q9UID3_226_AIQDDCQVITAR (UniProt Q9UID3)	-0.0611	0.0255
TXNL1_O43396_135+137+149_AGCECLNESDEHGFDNCLR (UniProt O43396)	-0.02	-0.634
VASP_P50552_7_SETVICSSR (UniProt P50552)	0.55	0.717
URB1_O60287_315_ELVHNFLMDLCCSLK (UniProt O60287)	-0.0229	-0.0236
TTC14_Q96N46_165_DIAHLEITALCPLR (UniProt Q96N46)	0.0661	0.0914
XPC_Q01831_224_NNICSQPDLHAIGLSIIPAR (UniProt Q01831)	-0.0894	0.0467
TTC30B_Q8N4P2_619_DSVIQECVQFLEHCELHGR (UniProt Q8N4P2)	0.056	0.655
WDR37_Q9Y2I8_329_TANLYDVETSELVHSLTGHDQELTHCCTHPTQR (UniProt Q9Y2I8)	0.0866	-0.193
TSPYL1_Q9H0U9_375_NQDLICSFFTWFSDHSLPESDK (UniProt Q9H0U9)	0.789	0.39
TTC37_Q6PGP7_1162_CLLTSAIYALQGR (UniProt Q6PGP7)	-0.13	-0.0818
USP19_O94966_1017_LEDKGDTPLELGDDCSLALVWR (UniProt O94966)	-0.14	-0.0111
